Compound activity from PubChem.
PostGolgi ctrl – growth of the yeast control strain, post-Golgi counter-screen. efflux-deficient yeast background strain, growth absorbance A615, 16 h. inhibition, % at 10 µM. actives 5% (n = 98,000). AID 738
CYP2C19 activ – increases human CYP2C19 enzyme activity | P33261 | recombinant CYP2C19, luciferin-H EGE luminescence; hits give high values; 0 = fully inhibited enzyme, 1 = untreated enzyme | activation factor at 5 µM | 96,000 tested, under 10 active;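 active means activation factor of at least 2 at 5 µM in the primary screen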
CYP2C9 inhib – human CYP2C9 inhibition. actives 20% (n = 96,000). CYP2C9 Supersomes, luciferin-H conversion, luminescence. inhibition, % at 5 µM. AID 777;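 active means blocking of liver enzyme CYP2C9 beyond about 50% at 5 µM, limit read from the data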
Target sequence (P11712 whole entry, looked up): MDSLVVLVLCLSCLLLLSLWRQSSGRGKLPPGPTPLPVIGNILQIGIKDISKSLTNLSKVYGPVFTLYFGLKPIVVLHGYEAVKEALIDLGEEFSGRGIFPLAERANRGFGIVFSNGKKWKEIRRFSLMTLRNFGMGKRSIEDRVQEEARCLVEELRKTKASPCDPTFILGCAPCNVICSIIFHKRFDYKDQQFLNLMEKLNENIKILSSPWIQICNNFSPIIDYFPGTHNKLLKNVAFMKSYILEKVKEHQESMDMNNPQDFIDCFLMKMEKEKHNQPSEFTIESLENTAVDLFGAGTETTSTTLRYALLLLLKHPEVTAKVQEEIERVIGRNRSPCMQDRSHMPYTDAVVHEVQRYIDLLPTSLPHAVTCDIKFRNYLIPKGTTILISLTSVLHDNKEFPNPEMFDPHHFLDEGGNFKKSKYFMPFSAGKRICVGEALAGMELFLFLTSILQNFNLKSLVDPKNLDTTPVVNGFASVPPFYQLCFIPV
CYP2C9 activ – increases human cytochrome P450 2C9 activity; recombinant CYP2C9, luciferin-H conversion, luminescence; hits give high values; factor 1 = untreated enzyme, 0 = blocked; activation factor at 5 µM; actives 1.4% (n = 96,000);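 active means activation factor of 2 or more for CYP2C9 at a 5 µM dose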
PostGolgi yeast – growth inhibition of a yeast mutant, post-Golgi transport screen; post-Golgi transport phenotypic cell assay; inhibition, % at 10 µM; actives 0.9% (n = 98,000);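 further: yeast cells grown in 1536-well plates; yeast grown about 18 h at 30C before absorbance read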
CYP2C19 inh – human CYP2C19 inhibition; P33261; CYP2C19 Supersomes, luciferin-H EGE luminescence, 30 min; inhibition, % at 5 µM; actives 21% (n = 96,000);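 active means CYP2C19 inhibition above a set limit at 5 µM in the primary screen, cut at about 50% in these data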
Hits are given with their value; - = inactive; . = no result given. An excerpt weighted towards active compounds, which were near 32% of everything screened. Unless noted, no stated cut-off is given here; in the data, active means inhibition above about 30%; inactive means the rest.

SMILES	PostGolgi ctrl	CYP2C19 activ	CYP2C9 inhib	CYP2C9 activ	PostGolgi yeast	CYP2C19 inh
CCOC(=O)c1c(C)[nH]c(C(=O)COC(=O)c2ccc(N3CCCC3=O)cc2)c1C	-	-	89.9	-	-	-
CCOC(=O)c1c(C)nn(Cc2cccc(Cl)c2)c1N	-	-	90	-	-	-
COc1ccc(NC(=O)C2C3C=CC(C3)C2C(=O)NCc2ccco2)cc1 (stereo unspecified)	-	-	-	-	-	67
Cc1ccc(NC(=O)CS(=O)Cc2nc(-c3ccc(C)cc3)oc2C)cc1 (stereo unspecified)	-	-	60	-	-	-
O=C(COC(=O)C1CC1)Nc1ccc(OC(F)F)cc1	-	-	-	-	-	77
CC(=O)Nc1ccc(S(=O)(=O)N(C2=NCC(C)S2)c2ccccc2)cc1 (stereo unspecified)	-	.	.	.	-	.
COC(=O)c1cccc(-n2nnnc2SCC(=O)Nc2nc3c(s2)CCCC3)c1	-	-	-	-	-	53
CCOC(=O)c1ccc(CC(=O)c2ccc(O)cc2O)o1	-	-	-	-	-	-
CCOC(=O)C1C(=O)C(C(=O)OCC)C(c2cccnc2)NC1c1cccnc1 (stereo unspecified)	-	-	-	-	-	-
CCOC(=O)COn1c(=O)c(C)[n+]([O-])c2ccccc21	-	-	-	-	-	-
COc1cccc(-n2nc(-c3ccnn3-c3ccccc3)c(=O)n(C)c2=O)c1	-	-	-	-	-	62
Cc1nc(SCC(=O)Nc2ccccc2)c2oc3ccccc3c2n1	-	-	80	-	-	51
CNS(=O)(=O)c1ccc(OC)c(-c2nnc3c4ccccc4c(C)nn23)c1	-	-	-	-	-	-
Cc1cc(C)nc(SCCC(=O)Nc2ccccc2C)n1	-	-	-	-	-	-
O=C(COC(=O)C1CC1)c1c[nH]c2ccccc12	-	-	-	-	-	-
CN(C)c1nc(NCc2ccccc2)nc(N/N=C/c2ccc(Cl)cc2Cl)n1	-	-	-	-	-	-
CC(C)Cn1nc(NC(=O)C(C)(C)C)c2cc3ccccc3nc21	-	-	52	-	-	-
COc1ccc(OC)c(CCNC(=O)CS(=O)(=O)Cc2nc(-c3ccc(C)cc3)oc2C)c1	-	-	66	-	-	54
Cc1cc(C(C)(C)C)ccc1OCCn1ccnc1	-	-	94	-	-	98
Cc1c(NC(=O)c2n[nH]c(=O)c3ccccc23)c(=O)n(-c2ccccc2)n1C	-	-	-	-	-	-
CC(C)(C)C1=C(C#N)C(c2cc3c(cc2Br)OCO3)C(C#N)=C(N)O1 (stereo unspecified)	.	-	-	-	.	-
O=C(NCC(c1cccnc1)N1CCN(c2ccc(F)cc2)CC1)c1ccc2c(c1)OCO2 (stereo unspecified)	-	-	80	-	-	64
COc1ccc(NC(=O)c2ccc(-n3nc(C)c[n+]3[O-])cc2)cc1	-	-	-	-	-	-
CC(C)(C)c1nc(N2CCN(C(=O)c3ccco3)CC2)c2nnn(Cc3ccccc3)c2n1	-	-	-	-	-	-
COc1ccc(-c2nc(C)ncc2N=Nc2ccccc2)cc1	-	-	61	-	-	-
SMILES	PostGolgi ctrl	CYP2C19 activ	CYP2C9 inhib	CYP2C9 activ	PostGolgi yeast	CYP2C19 inh
COc1ccc(C2CC(C(F)(F)F)n3ncc(C(=O)O)c3N2)cc1OC (stereo unspecified)	-	-	-	-	-	-
CC(N)C12CC3CC(C1)CC(C(C)N)(C3)C2 (stereo unspecified)	-	-	-	-	-	-
Cn1c(C(=O)NCCc2c[nH]c3ccccc23)cc2sccc21	-	-	-	-	-	54
O=C1NC2(CCCCC2)C(=O)N1/N=C/c1ccc(O)cc1O	-	-	-	3.2	-	-
O=C(COc1ccc(Cl)cc1)NNC(=O)C(=O)N1CCCCC1	-	-	-	-	-	-
Cc1cc(C(=O)CN2C(=O)NC(Cc3c[nH]c4ccccc34)C2=O)c(C)n1C (stereo unspecified)	-	-	-	-	-	67
Cc1cccc(NC(=O)CS(=O)(=O)c2cn(C)c3ccccc23)c1C	-	-	-	-	-	-
O=C(CN1CCOCC1)Nc1ccc(Oc2ccccc2)cc1	-	-	-	-	-	-
O=S(=O)(Nc1ccc(N2CCOCC2)nn1)c1ccccc1	-	-	-	-	-	-
Cc1cc(NC(=O)c2ccc(C)s2)n(-c2ccccc2)n1	-	-	-	-	-	75.7
c1ccc(-n2ncc3c(NCCN4CCOCC4)ncnc32)cc1	-	-	52	-	-	-
O=C(NCCc1c[nH]c2ccccc12)c1cc2sccc2n1Cc1ccccc1	-	-	82	-	-	65
CCc1ccccc1N1C[C@@]23C=C[C@@H](O2)C(C(=O)OCC(C)C)[C@H]3C1=O (stereo partly specified)	-	-	-	-	-	-
CCCn1nc(NC(=O)CC(C)C)c2cc3ccccc3nc21	-	-	-	-	-	-
Cc1onc(-c2ccccc2Cl)c1C(=O)NCc1ccco1	-	-	-	-	-	51
Cc1nn(C(C)CC(=O)O)c(C)c1Br (stereo unspecified)	-	-	-	-	-	-
COc1ccc(C)cc1NC(=O)C1CCCN1C(=O)OCc1ccccc1 (stereo unspecified)	-	-	-	-	-	-
CCc1ccc(N2C(=O)c3ccc4c5c(ccc(c35)C2=O)CC4)cc1	-	-	-	-	-	-
Cn1c(Cl)c(C(=O)Nc2ccccc2)c2ccccc21	-	-	-	-	-	-
Cc1cc(C)nc(NC(=O)Cc2cccs2)n1	-	-	-	-	-	-
O=S1(=O)CC(NCc2ccccc2)C(Nc2ccccc2)C1 (stereo unspecified)	-	-	-	-	-	86
Cn1c2c(c(=O)n(C)c1=O)C1c3cc(Cl)ccc3OCC1CO2 (stereo unspecified)	-	-	-	-	-	69
COc1cc(C(=O)Nc2ccccc2N2CCN(S(C)(=O)=O)CC2)cc(OC)c1OC	-	-	79	-	-	-
O=C(COc1nncc2ccccc12)NCCC1=CCCCC1	-	-	-	-	-	-
CC(=O)Cn1cnc2sc(-c3ccccc3)cc2c1=O	-	-	-	-	-	-
O=C(NC1CCCCCC1)C1CC(=O)N(Cc2ccccc2)C1 (stereo unspecified)	-	-	-	-	-	-
CCOc1cc(C2CC(=O)N3CN(C4CCCCC4)CSC3=C2C#N)ccc1O (stereo unspecified)	-	-	82	-	-	53
CCNc1nc(SCCOc2ccc(C)cc2)nc(N(C)C)n1	-	-	-	-	-	-
CN(C)c1ccc(C(=O)Nc2cc(C(F)(F)F)ccc2-n2cncn2)cc1	-	-	-	-	-	-
CCC1(CC)Cc2ccccc2C(Nc2c(C)n(C)n(-c3ccccc3)c2=O)=N1	-	-	-	-	-	-
